Source: PubChem BioAssay (EPA / NIEHS)
Activity calls are given as the source filed them. Rule for the calls: active = hit-call score of the fitted dose curve at least 0.9, where 1 is the maximum; inactive = score below 0.9.

Each compound was assayed on CYP2C8 (gene 1558) (assay: LTEA_HepaRG_CYP2C8: Life Technologies and Expression Analysis (LTEA) Assay for CYP2C8 using HepaRG (AID 2283483)). Conditions: mRNA level, 48 h; actives raise or lower the signal.
Procedure, shortened: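 Differentiated HepaRG cells in serum-free induction medium exposed 48 h in duplicate to 8 half-log concentrations from 100 uM in 0.5% DMSO. CYP2C8 mRNA by qRT-PCR normalized to ACTB, GAPDH, POLR2A; bidirectional fit versus DMSO.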

Row | Structure (SMILES) | outcome | AC50
1 | N#CN=C1SCCN1Cc1ccc(Cl)nc1 | inactive | 
2 | CNC(=O)N(C)c1nnc(C(C)(C)C)s1 | inactive | 
3 | CC(C)NC(=O)N1CC(=O)N(c2cc(Cl)cc(Cl)c2)C1=O | inactive | 
4 | O=C(Nc1ccccc1-c1ccc(Cl)cc1)c1cccnc1Cl | inactive | 
5 | O=P(O)(O)CCCl | inactive | 
6 | Cn1c(-c2ccccc2)cc(-c2ccccc2)[n+]1C |  | 13.5 µM (active)
7 | CC1(C)C(C=C(Cl)Cl)C1C(=O)OC(C#N)c1cccc(Oc2ccccc2)c1 (stereo unspecified) | inactive | 
8 | COC(=O)NS(=O)(=O)c1ccc(N)cc1 | inactive | 
9 | CCOc1cc(C(C)(C)C)ccc1C1COC(c2c(F)cccc2F)=N1 (stereo unspecified) |  | 7.92 µM (active)
10 | C=CCOC(=O)C(C)(C)OC(=O)c1cc(-n2c(=O)cc(C(F)(F)F)n(C)c2=O)ccc1Cl | inactive | 
11 | Cc1c(COC(=O)[C@@H]2[C@H](/C=C(\Cl)C(F)(F)F)C2(C)C)cccc1-c1ccccc1 | inactive | 
12 | CC(C)Oc1cccc(NC(=O)c2ccccc2C(F)(F)F)c1 |  | 50 µM (active)
13 | COCC(C)N(C(=O)CCl)c1c(C)csc1C (stereo unspecified) | inactive | 
14 | CC1(C)CCC(=Cc2ccc(Cl)cc2)C1(O)Cn1cncn1 (stereo unspecified) |  | 12.6 µM (active)
15 | CC(C)N1C(=O)N(c2ccccc2)CSC1=NC(C)(C)C |  | 84.2 µM (active)

The compounds below were run on CYP2C9 (gene 1559) (assay: LTEA_HepaRG_CYP2C9: Life Technologies and Expression Analysis (LTEA) Assay for CYP2C9 using HepaRG (AID 2283484)). Conditions: mRNA level, 48 h; actives raise or lower the signal.
Procedure, shortened: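 Differentiated human HepaRG cells in serum-free induction medium were exposed 48 h to chemicals in 8-point half-log series from 100 uM (0.5% DMSO), in duplicate. CYP2C9 mRNA was measured by qRT-PCR, normalized to ACTB/GAPDH/POLR2A, with bidirectional fitting versus DMSO.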

Row | Structure (SMILES) | outcome | AC50
16 | Cc1cc(C)nc(Nc2ccccc2)n1 | inactive | 
17 | C=C(C)CN(CC)c1c([N+](=O)[O-])cc(C(F)(F)F)cc1[N+](=O)[O-] | inactive | 
18 | Cc1ccc(N=CN(C)C=Nc2ccc(C)cc2C)c(C)c1 | inactive | 
19 | CN=C=S | inactive | 
20 | CC(C)=CC1C(C(=O)OCc2coc(Cc3ccccc3)c2)C1(C)C (stereo unspecified) | inactive | 
21 | CCCCOCN(C(=O)CCl)c1c(CC)cccc1CC | inactive | 
22 | COCC(=O)N(c1c(C)cccc1C)C(C)C(=O)OC (stereo unspecified) | inactive | 
23 | CSC(=O)c1c(C(F)F)nc(C(F)(F)F)c(C(=O)SC)c1CC(C)C |  | 87 µM (active)
24 | COc1cc(Cl)c(OC)cc1Cl | inactive | 
25 | CC(C)N1C(=O)c2ccccc2NS1(=O)=O | inactive | 
26 | CCOP(=S)(OCC)Oc1nc(Cl)n(C(C)C)n1 | inactive | 
27 | Clc1nc(Cl)nc(Nc2ccccc2Cl)n1 | inactive | 
28 | CC1(C)C(C(=O)OC(C#N)c2cccc(Oc3ccccc3)c2)C1(C)C (stereo unspecified) | inactive | 
29 | COP(=O)(OC)O/C(C)=C/C(=O)N(C)C | inactive | 
30 | COc1ccc(-c2ccccc2)cc1NNC(=O)OC(C)C | inactive | 
31 | OC(c1ccc(Cl)cc1)(c1ccc(Cl)cc1)C(Cl)(Cl)Cl |  | 81.6 µM (active)
32 | CCCC(=NOCC)C1=C(O)CC(CC(C)SCC)CC1=O (stereo unspecified) | inactive | 
33 | COc1cc(OC)nc(NC(=O)NS(=O)(=O)c2ncccc2OCC(F)(F)F)n1 |  | 6.59 µM (active)

Row | Structure (SMILES) | outcome | AC50
34 | CO/N=C(/C1=NOCCO1)c1ccccc1Oc1ncnc(Oc2ccccc2Cl)c1F |  | 25.2 µM (active)
35 | CCN(CC)C(=O)C(C)Oc1cccc2ccccc12 (stereo unspecified) | inactive | 
36 | CCCCC(C#N)(Cn1cncn1)c1ccc(Cl)cc1 (stereo unspecified) | inactive | 
37 | N#CN=C1SCCN1Cc1ccc(Cl)nc1 | inactive | 
38 | CNC(=O)N(C)c1nnc(C(C)(C)C)s1 | inactive | 
39 | CC(C)NC(=O)N1CC(=O)N(c2cc(Cl)cc(Cl)c2)C1=O | inactive | 
40 | O=C(Nc1ccccc1-c1ccc(Cl)cc1)c1cccnc1Cl | inactive | 
41 | O=P(O)(O)CCCl | inactive | 
42 | Cn1c(-c2ccccc2)cc(-c2ccccc2)[n+]1C |  | 19.5 µM (active)
43 | CC1(C)C(C=C(Cl)Cl)C1C(=O)OC(C#N)c1cccc(Oc2ccccc2)c1 (stereo unspecified) | inactive | 
44 | COC(=O)NS(=O)(=O)c1ccc(N)cc1 | inactive | 
45 | CCOc1cc(C(C)(C)C)ccc1C1COC(c2c(F)cccc2F)=N1 (stereo unspecified) | inactive | 
46 | C=CCOC(=O)C(C)(C)OC(=O)c1cc(-n2c(=O)cc(C(F)(F)F)n(C)c2=O)ccc1Cl | inactive | 
47 | Cc1c(COC(=O)[C@@H]2[C@H](/C=C(\Cl)C(F)(F)F)C2(C)C)cccc1-c1ccccc1 | inactive | 
48 | CC(C)Oc1cccc(NC(=O)c2ccccc2C(F)(F)F)c1 | inactive | 
49 | COCC(C)N(C(=O)CCl)c1c(C)csc1C (stereo unspecified) | inactive | 
50 | CC1(C)CCC(=Cc2ccc(Cl)cc2)C1(O)Cn1cncn1 (stereo unspecified) | inactive | 
51 | CC(C)N1C(=O)N(c2ccccc2)CSC1=NC(C)(C)C |  | 83.3 µM (active)

What follows are compounds tested on CYP2E1 (gene 1571) (assay: LTEA_HepaRG_CYP2E1: Life Technologies and Expression Analysis (LTEA) Assay for CYP2E1 using HepaRG (AID 2283485)). Conditions: mRNA level, 48 h; actives raise or lower the signal.
Procedure, shortened: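 Differentiated HepaRG cells were treated in duplicate for 48 h with chemicals in 0.5% DMSO, from 100 uM downward in half-log dilutions. RNA was then analysed by qRT-PCR for CYP2E1 induction or loss.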

Row | Structure (SMILES) | outcome | AC50
52 | Cc1cc(C)nc(Nc2ccccc2)n1 | inactive | 
53 | C=C(C)CN(CC)c1c([N+](=O)[O-])cc(C(F)(F)F)cc1[N+](=O)[O-] |  | 87.9 µM (active)
54 | Cc1ccc(N=CN(C)C=Nc2ccc(C)cc2C)c(C)c1 | inactive | 
55 | CN=C=S | inactive | 
56 | CC(C)=CC1C(C(=O)OCc2coc(Cc3ccccc3)c2)C1(C)C (stereo unspecified) |  | 39.1 µM (active)
57 | CCCCOCN(C(=O)CCl)c1c(CC)cccc1CC | inactive | 
58 | COCC(=O)N(c1c(C)cccc1C)C(C)C(=O)OC (stereo unspecified) |  | 50 µM (active)
59 | CSC(=O)c1c(C(F)F)nc(C(F)(F)F)c(C(=O)SC)c1CC(C)C |  | 53.7 µM (active)
60 | COc1cc(Cl)c(OC)cc1Cl | inactive | 
61 | CC(C)N1C(=O)c2ccccc2NS1(=O)=O | inactive | 
62 | CCOP(=S)(OCC)Oc1nc(Cl)n(C(C)C)n1 |  | 26.5 µM (active)
63 | Clc1nc(Cl)nc(Nc2ccccc2Cl)n1 |  | 16.7 µM (active)
64 | CC1(C)C(C(=O)OC(C#N)c2cccc(Oc3ccccc3)c2)C1(C)C (stereo unspecified) |  | 9.92 µM (active)
65 | COP(=O)(OC)O/C(C)=C/C(=O)N(C)C | inactive | 
66 | COc1ccc(-c2ccccc2)cc1NNC(=O)OC(C)C | inactive | 
67 | OC(c1ccc(Cl)cc1)(c1ccc(Cl)cc1)C(Cl)(Cl)Cl |  | 50 µM (active)
68 | CCCC(=NOCC)C1=C(O)CC(CC(C)SCC)CC1=O (stereo unspecified) |  | 50.2 µM (active)
69 | COc1cc(OC)nc(NC(=O)NS(=O)(=O)c2ncccc2OCC(F)(F)F)n1 | inactive | 

Row | Structure (SMILES) | outcome | AC50
70 | CO/N=C(/C1=NOCCO1)c1ccccc1Oc1ncnc(Oc2ccccc2Cl)c1F |  | 7.94 µM (active)
71 | CCN(CC)C(=O)C(C)Oc1cccc2ccccc12 (stereo unspecified) |  | 73.5 µM (active)
72 | CCCCC(C#N)(Cn1cncn1)c1ccc(Cl)cc1 (stereo unspecified) |  | 50 µM (active)
73 | N#CN=C1SCCN1Cc1ccc(Cl)nc1 | inactive | 
74 | CC(C)NC(=O)N1CC(=O)N(c2cc(Cl)cc(Cl)c2)C1=O |  | 13.2 µM (active)
75 | O=C(Nc1ccccc1-c1ccc(Cl)cc1)c1cccnc1Cl |  | 52.5 µM (active)
76 | O=P(O)(O)CCCl | inactive | 
77 | Cn1c(-c2ccccc2)cc(-c2ccccc2)[n+]1C |  | 24.5 µM (active)
78 | CC1(C)C(C=C(Cl)Cl)C1C(=O)OC(C#N)c1cccc(Oc2ccccc2)c1 (stereo unspecified) |  | 50.2 µM (active)
79 | COC(=O)NS(=O)(=O)c1ccc(N)cc1 | inactive | 
80 | CCOc1cc(C(C)(C)C)ccc1C1COC(c2c(F)cccc2F)=N1 (stereo unspecified) |  | 18.7 µM (active)
81 | C=CCOC(=O)C(C)(C)OC(=O)c1cc(-n2c(=O)cc(C(F)(F)F)n(C)c2=O)ccc1Cl | inactive | 
82 | Cc1c(COC(=O)[C@@H]2[C@H](/C=C(\Cl)C(F)(F)F)C2(C)C)cccc1-c1ccccc1 |  | 48.2 µM (active)
83 | CC(C)Oc1cccc(NC(=O)c2ccccc2C(F)(F)F)c1 |  | 84.4 µM (active)
84 | COCC(C)N(C(=O)CCl)c1c(C)csc1C (stereo unspecified) |  | 64.6 µM (active)
85 | CC1(C)CCC(=Cc2ccc(Cl)cc2)C1(O)Cn1cncn1 (stereo unspecified) |  | 27.1 µM (active)
86 | CC(C)N1C(=O)N(c2ccccc2)CSC1=NC(C)(C)C |  | 63.5 µM (active)
